Holding throughout (test): PBM; 200 nM protein, PBS
Common to all, as to conditions: dsDNA, one strand shown

In assay [1] the target is HESX1 (Homo sapiens, UniProt Q9UBX0 95-180, R165K).
In assay [2] the target is HESX1 (Homo sapiens, UniProt Q9UBX0 95-180).
Assay [3] addresses HOXB6 (Homo sapiens, UniProt P17509 132-218, K202E).
The target in assay [4] is HESX1 (Homo sapiens, UniProt Q9UBX0 95-180, R109Q).
Assay [5] concerns the target HESX1 (Homo sapiens, UniProt Q9UBX0 95-180, P111T).
Assay [6] deals with HESX1 (Homo sapiens, UniProt Q9UBX0 95-180, F115L).
Chain of HESX1 (Homo sapiens, UniProt Q9UBX0 95-180, F115L) (Q9UBX0 95-180 F115L): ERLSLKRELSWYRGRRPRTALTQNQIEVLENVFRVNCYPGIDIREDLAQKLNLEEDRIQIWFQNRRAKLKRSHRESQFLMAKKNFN
In assay [7] the target is NKX3-2 (Homo sapiens, UniProt P78367 192-278, P234S).
Chain of NKX3-2 (Homo sapiens, UniProt P78367 192-278, P234S) (P78367 192-278 P234S): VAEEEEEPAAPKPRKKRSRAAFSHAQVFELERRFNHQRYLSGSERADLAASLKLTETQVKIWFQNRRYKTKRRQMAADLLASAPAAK
Assay [8] deals with HOXB6 (Homo sapiens, UniProt P17509 132-218).
Chain of HOXB6 (Homo sapiens, UniProt P17509 132-218) (P17509 132-218): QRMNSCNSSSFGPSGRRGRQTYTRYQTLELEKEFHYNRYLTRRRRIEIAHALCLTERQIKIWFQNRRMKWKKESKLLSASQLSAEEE
Assay [9] concerns the target NKX3-2 (Homo sapiens, UniProt P78367 192-278).
The target of assay [10] is ALX4 (Homo sapiens, UniProt Q9H161 200-286).
Chain of ALX4 (Homo sapiens, UniProt Q9H161 200-286) (Q9H161 200-286): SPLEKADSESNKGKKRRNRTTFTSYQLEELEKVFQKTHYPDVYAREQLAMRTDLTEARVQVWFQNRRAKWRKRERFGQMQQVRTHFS
Assay [11] addresses PRRX1 (Homo sapiens, UniProt P54821 80-166, F113S).
The target of assay [12] is ALX4 (Homo sapiens, UniProt Q9H161 200-286, Q225E).
Chain of ALX4 (Homo sapiens, UniProt Q9H161 200-286, Q225E) (Q9H161 200-286 Q225E): as the sequence (Q9H161 200-286) above, with Q26E counted along it
Assay [13] has as its target MSX2 (Homo sapiens, UniProt P35548 130-214, R199I).
For assay [14], the target named is ALX1 (Homo sapiens, UniProt Q15699 118-204, L144V).
Chain of ALX1 (Homo sapiens, UniProt Q15699 118-204, L144V) (Q15699 118-204 L144V): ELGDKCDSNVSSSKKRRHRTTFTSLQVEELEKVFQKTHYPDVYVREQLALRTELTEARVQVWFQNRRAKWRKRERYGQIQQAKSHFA
Assay [15] deals with ALX3 (Homo sapiens, UniProt O95076 139-225, N203Q).
Chain of ALX3 (Homo sapiens, UniProt O95076 139-225, N203Q) (O95076 139-225 N203Q): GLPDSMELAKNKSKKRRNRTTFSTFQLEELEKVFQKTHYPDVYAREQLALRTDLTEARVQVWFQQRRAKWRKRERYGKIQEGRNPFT
Another assay addresses SHOX (Homo sapiens, UniProt O15266 103-189, R173C).
Assay [16] has as its target ALX1 (Homo sapiens, UniProt Q15699 118-204, L144R).
In assay [17] the target is MSX2 (Homo sapiens, UniProt P35548 130-214).
Chain of MSX2 (Homo sapiens, UniProt P35548 130-214) (P35548 130-214): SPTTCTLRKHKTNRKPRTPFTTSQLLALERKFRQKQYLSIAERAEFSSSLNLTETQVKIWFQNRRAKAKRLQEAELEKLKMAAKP
The target in assay [18] is ALX3 (Homo sapiens, UniProt O95076 139-225).
Chain of ALX3 (Homo sapiens, UniProt O95076 139-225) (O95076 139-225): as the sequence (O95076 139-225 N203Q) above, with Q65N counted along it
The target in the next assay is PROP1 (Homo sapiens, UniProt O75360 56-141, R99H).
Chain of PROP1 (O75360 56-141 R99H): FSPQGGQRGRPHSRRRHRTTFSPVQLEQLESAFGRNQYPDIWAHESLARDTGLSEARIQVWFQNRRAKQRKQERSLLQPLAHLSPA
In assay [19] the target is ALX3 (Homo sapiens, UniProt O95076 139-225, L168Q).
Chain of ALX3 (Homo sapiens, UniProt O95076 139-225, L168Q) (O95076 139-225 L168Q): as the sequence (O95076 139-225 N203Q) above, with L30Q, Q65N counted along it
The target in assay [20] is ALX3 (Homo sapiens, UniProt O95076 139-225, L168V).
Chain of ALX3 (Homo sapiens, UniProt O95076 139-225, L168V) (O95076 139-225 L168V): as the sequence (O95076 139-225 N203Q) above, with L30V, Q65N counted along it
Assay [21] addresses MSX2 (Homo sapiens, UniProt P35548 130-214, F161Y).
In assay [22] the target is ALX1 (Homo sapiens, UniProt Q15699 118-204).
Chain of ALX1 (Homo sapiens, UniProt Q15699 118-204) (Q15699 118-204): as the sequence (Q15699 118-204 L144V) above, with V27L counted along it
The target of assay [23] is ALX3 (Homo sapiens, UniProt O95076 139-225, N203S).
Chain of ALX3 (Homo sapiens, UniProt O95076 139-225, N203S) (O95076 139-225 N203S): as the sequence (O95076 139-225 N203Q) above, with Q65S counted along it
In assay [24] the target is PRRX1 (Homo sapiens, UniProt P54821 80-166).
Chain of PRRX1 (Homo sapiens, UniProt P54821 80-166) (P54821 80-166): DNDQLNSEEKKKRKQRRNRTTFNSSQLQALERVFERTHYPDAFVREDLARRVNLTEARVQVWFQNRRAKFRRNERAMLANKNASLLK
In assay [25] the target is HOXC10 (Homo sapiens, UniProt Q9NYD6 254-340).
Chain of HOXC10 (Homo sapiens, UniProt Q9NYD6 254-340) (Q9NYD6 254-340): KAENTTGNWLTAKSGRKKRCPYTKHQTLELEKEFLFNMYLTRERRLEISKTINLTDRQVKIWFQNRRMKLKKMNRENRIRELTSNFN
Assay [26] concerns the target HOXC10 (Homo sapiens, UniProt Q9NYD6 254-340, K271E).
The target in assay [27] is T1, PAX4 (Homo sapiens, UniProt O43316 9-242, R200K).
T1 sequence: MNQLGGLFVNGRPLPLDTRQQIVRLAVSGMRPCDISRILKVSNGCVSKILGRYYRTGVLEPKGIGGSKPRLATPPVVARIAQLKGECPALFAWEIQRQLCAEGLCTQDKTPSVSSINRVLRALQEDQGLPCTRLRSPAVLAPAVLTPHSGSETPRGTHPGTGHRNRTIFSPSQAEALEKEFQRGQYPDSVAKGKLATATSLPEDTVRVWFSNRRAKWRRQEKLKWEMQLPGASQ

Assay [28] deals with T2, PAX4 (Homo sapiens, UniProt O43316 9-242).
T2 sequence: T1 sequence with K192R

For assay [29], the target named is T3, PAX4 (Homo sapiens, UniProt O43316 9-242, R200Q).
T3 sequence: T1 sequence with K192Q

Assay [30] addresses T4, PAX4 (Homo sapiens, UniProt O43316 9-242, F177V).
T4 sequence: T1 sequence with F169V, K192R

In assay [31] the target is T5, PAX4 (Homo sapiens, UniProt O43316 9-242, F177Y).
T5 sequence: T1 sequence with F169Y, K192R

Assay [32] has as its target VAX1 (Homo sapiens, UniProt Q5SQQ9 86-172).
The target in assay [33] is VAX1 (Homo sapiens, UniProt Q5SQQ9 86-172, T142I).
Chain of VAX1 (Homo sapiens, UniProt Q5SQQ9 86-172, T142I) (Q5SQQ9 86-172 T142I): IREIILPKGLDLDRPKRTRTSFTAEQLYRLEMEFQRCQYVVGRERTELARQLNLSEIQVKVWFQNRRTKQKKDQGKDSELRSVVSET
The target in assay [34] is T6, PAX4 (Homo sapiens, UniProt O43316 9-242, R227W).
T6 sequence: T1 sequence with K192R, R219W

Assay [35] has as its target VAX1 (Homo sapiens, UniProt Q5SQQ9 86-172, K157R).

Where a chain is given by its changes, count along the chain named.

Chain of HESX1 (Homo sapiens, UniProt Q9UBX0 95-180, P111T) (Q9UBX0 95-180 P111T): as the sequence (Q9UBX0 95-180 F115L) above, with P17T, L21F counted along it
Chain of HESX1 (Homo sapiens, UniProt Q9UBX0 95-180, R165K) (Q9UBX0 95-180 R165K): as the sequence (Q9UBX0 95-180 F115L) above, with L21F, R71K counted along it
Chain of HESX1 (Homo sapiens, UniProt Q9UBX0 95-180) (Q9UBX0 95-180): as the sequence (Q9UBX0 95-180 F115L) above, with L21F counted along it
Chain of PRRX1 (Homo sapiens, UniProt P54821 80-166, F113S) (P54821 80-166 F113S): as the sequence (P54821 80-166) above, with F34S counted along it
Chain of HESX1 (Homo sapiens, UniProt Q9UBX0 95-180, R109Q) (Q9UBX0 95-180 R109Q): as the sequence (Q9UBX0 95-180 F115L) above, with R15Q, L21F counted along it
Chain of ALX1 (Homo sapiens, UniProt Q15699 118-204, L144R) (Q15699 118-204 L144R): as the sequence (Q15699 118-204 L144V) above, with V27R counted along it
Chain of NKX3-2 (Homo sapiens, UniProt P78367 192-278) (P78367 192-278): as the sequence (P78367 192-278 P234S) above, with S43P counted along it
Chain of MSX2 (Homo sapiens, UniProt P35548 130-214, F161Y) (P35548 130-214 F161Y): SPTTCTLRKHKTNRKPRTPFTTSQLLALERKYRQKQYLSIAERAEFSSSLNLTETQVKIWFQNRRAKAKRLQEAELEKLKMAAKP
Chain of VAX1 (Homo sapiens, UniProt Q5SQQ9 86-172, K157R) (Q5SQQ9 86-172 K157R): as the sequence (Q5SQQ9 86-172 T142I) above, with I57T, K72R counted along it
Chain of MSX2 (Homo sapiens, UniProt P35548 130-214, R199I) (P35548 130-214 R199I): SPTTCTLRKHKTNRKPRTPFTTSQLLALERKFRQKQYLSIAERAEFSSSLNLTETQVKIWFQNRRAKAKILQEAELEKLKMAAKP
Chain of HOXC10 (Homo sapiens, UniProt Q9NYD6 254-340, K271E) (Q9NYD6 254-340 K271E): as the sequence (Q9NYD6 254-340) above, with K18E counted along it
Chain of HOXB6 (Homo sapiens, UniProt P17509 132-218, K202E) (P17509 132-218 K202E): as the sequence (P17509 132-218) above, with K71E counted along it
Chain of VAX1 (Homo sapiens, UniProt Q5SQQ9 86-172) (Q5SQQ9 86-172): as the sequence (Q5SQQ9 86-172 T142I) above, with I57T counted along it
Chain of SHOX (O15266 103-189 R173C): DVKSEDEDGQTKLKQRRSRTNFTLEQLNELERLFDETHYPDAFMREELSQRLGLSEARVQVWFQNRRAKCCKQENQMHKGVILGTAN

On to ATGTTAAT, for which the binding signal was 8.98 upbm affinity estimate (log intensity, higher = more binding, comparable within an allelic series) with HESX1 [1] and 9.41 upbm affinity estimate (log intensity, higher = more binding, comparable within an allelic series) with HESX1 [2].

For the sequence AGAGGACC, the binding signal with HESX1 [1] was 6.6 upbm affinity estimate (log intensity, higher = more binding, comparable within an allelic series); in the assay with HOXB6 [3], 9.07 upbm affinity estimate (log intensity, higher = more binding, comparable within an allelic series); in the assay with HESX1 [2] it was 6.46 upbm affinity estimate (log intensity, higher = more binding, comparable within an allelic series); with HESX1 [4], 6.58 upbm affinity estimate (log intensity, higher = more binding, comparable within an allelic series); in the assay with HESX1 [5], 6.41 upbm affinity estimate (log intensity, higher = more binding, comparable within an allelic series); in the assay with HESX1 [6], 6.55 upbm affinity estimate (log intensity, higher = more binding, comparable within an allelic series). Moreover, the binding signal with NKX3-2 [7] is 11.8 upbm affinity estimate (log intensity, higher = more binding, comparable within an allelic series); with HOXB6 [8], 8.88 upbm affinity estimate (log intensity, higher = more binding, comparable within an allelic series); with NKX3-2 [9], 11.8 upbm affinity estimate (log intensity, higher = more binding, comparable within an allelic series).

For the sequence AATTATCG, the binding signal is 11.5 upbm affinity estimate (log intensity, higher = more binding, comparable within an allelic series) in the assay with HESX1 [1]; 13.7 upbm affinity estimate (log intensity, higher = more binding, comparable within an allelic series) in the assay with ALX4 [10]; 11 upbm affinity estimate (log intensity, higher = more binding, comparable within an allelic series) with PRRX1 [11]; 12.7 upbm affinity estimate (log intensity, higher = more binding, comparable within an allelic series) with ALX4 [12]; 11.6 upbm affinity estimate (log intensity, higher = more binding, comparable within an allelic series) with HESX1 [2]; 12.3 upbm affinity estimate (log intensity, higher = more binding, comparable within an allelic series) with MSX2 [13]. Further, the binding signal with ALX1 [14] is 11.5 upbm affinity estimate (log intensity, higher = more binding, comparable within an allelic series); with ALX3 [15], 8.39 upbm affinity estimate (log intensity, higher = more binding, comparable within an allelic series); with SHOX it was 9.18 upbm affinity estimate (log intensity, higher = more binding, comparable within an allelic series); with ALX1 [16], 11.1 upbm affinity estimate (log intensity, higher = more binding, comparable within an allelic series); with MSX2 [17], 13.4 upbm affinity estimate (log intensity, higher = more binding, comparable within an allelic series); in the assay with ALX3 [18], 12.3 upbm affinity estimate (log intensity, higher = more binding, comparable within an allelic series). For the same sequence, the binding signal is 8.48 upbm affinity estimate (log intensity, higher = more binding, comparable within an allelic series) in the assay with HESX1 [4]; 10.8 upbm affinity estimate (log intensity, higher = more binding, comparable within an allelic series) with PROP1; 10.3 upbm affinity estimate (log intensity, higher = more binding, comparable within an allelic series) in the assay with ALX3 [19]; 10.2 upbm affinity estimate (log intensity, higher = more binding, comparable within an allelic series) in the assay with HESX1 [5]; 9.82 upbm affinity estimate (log intensity, higher = more binding, comparable within an allelic series) with ALX3 [20]; 13 upbm affinity estimate (log intensity, higher = more binding, comparable within an allelic series) with MSX2 [21]. Besides, the binding signal is 7.49 upbm affinity estimate (log intensity, higher = more binding, comparable within an allelic series) with HESX1 [6]; 12 upbm affinity estimate (log intensity, higher = more binding, comparable within an allelic series) with ALX1 [22]; 8.5 upbm affinity estimate (log intensity, higher = more binding, comparable within an allelic series) with ALX3 [23]; 13.2 upbm affinity estimate (log intensity, higher = more binding, comparable within an allelic series) in the assay with PRRX1 [24].

CGCCTAGC: the binding signal in the assay with HESX1 [1] is 6.27 upbm affinity estimate (log intensity, higher = more binding, comparable within an allelic series); with PRRX1 [11], 9.26 upbm affinity estimate (log intensity, higher = more binding, comparable within an allelic series); with HESX1 [2] it was 6.37 upbm affinity estimate (log intensity, higher = more binding, comparable within an allelic series); with HESX1 [4], 6.4 upbm affinity estimate (log intensity, higher = more binding, comparable within an allelic series); in the assay with HESX1 [5], 6.38 upbm affinity estimate (log intensity, higher = more binding, comparable within an allelic series); with HESX1 [6] it was 6.57 upbm affinity estimate (log intensity, higher = more binding, comparable within an allelic series). The binding signal with NKX3-2 [7] was 10.6 upbm affinity estimate (log intensity, higher = more binding, comparable within an allelic series); with PRRX1 [24] it was 9.27 upbm affinity estimate (log intensity, higher = more binding, comparable within an allelic series); with NKX3-2 [9] it was 10.6 upbm affinity estimate (log intensity, higher = more binding, comparable within an allelic series).

As to AGAGCTCT, the binding signal with HESX1 [1] is 6.34 upbm affinity estimate (log intensity, higher = more binding, comparable within an allelic series); in the assay with HOXC10 [25], 10 upbm affinity estimate (log intensity, higher = more binding, comparable within an allelic series); in the assay with HESX1 [2] it was 6.42 upbm affinity estimate (log intensity, higher = more binding, comparable within an allelic series); with ALX1 [14] it was 6.52 upbm affinity estimate (log intensity, higher = more binding, comparable within an allelic series); with ALX1 [16], 6.57 upbm affinity estimate (log intensity, higher = more binding, comparable within an allelic series); in the assay with HOXC10 [26] it was 10.1 upbm affinity estimate (log intensity, higher = more binding, comparable within an allelic series). Besides, the binding signal is 6.48 upbm affinity estimate (log intensity, higher = more binding, comparable within an allelic series) with HESX1 [4]; 6.53 upbm affinity estimate (log intensity, higher = more binding, comparable within an allelic series) in the assay with HESX1 [5]; 6.38 upbm affinity estimate (log intensity, higher = more binding, comparable within an allelic series) with HESX1 [6]; 6.26 upbm affinity estimate (log intensity, higher = more binding, comparable within an allelic series) in the assay with ALX1 [22].

For the sequence ATTATAGC, the binding signal with HESX1 [1] was 8.55 upbm affinity estimate (log intensity, higher = more binding, comparable within an allelic series); with HESX1 [2], 8.71 upbm affinity estimate (log intensity, higher = more binding, comparable within an allelic series).

With CCATAATA, the binding signal with HESX1 [1] is 8.68 upbm affinity estimate (log intensity, higher = more binding, comparable within an allelic series); in the assay with HESX1 [2], 8.79 upbm affinity estimate (log intensity, higher = more binding, comparable within an allelic series).

GCCGGCGA: the binding signal is 6.47 upbm affinity estimate (log intensity, higher = more binding, comparable within an allelic series) in the assay with HESX1 [1]; 9.18 upbm affinity estimate (log intensity, higher = more binding, comparable within an allelic series) with PAX4 [27]; 9.26 upbm affinity estimate (log intensity, higher = more binding, comparable within an allelic series) with PRRX1 [11]; 9.12 upbm affinity estimate (log intensity, higher = more binding, comparable within an allelic series) with PAX4 [28]; 6.42 upbm affinity estimate (log intensity, higher = more binding, comparable within an allelic series) with HESX1 [2]; 9.11 upbm affinity estimate (log intensity, higher = more binding, comparable within an allelic series) with PAX4 [29]. The binding signal with PAX4 [30] is 9.13 upbm affinity estimate (log intensity, higher = more binding, comparable within an allelic series); in the assay with PAX4 [31] it was 9.03 upbm affinity estimate (log intensity, higher = more binding, comparable within an allelic series); with HESX1 [4], 6.45 upbm affinity estimate (log intensity, higher = more binding, comparable within an allelic series); with VAX1 [32], 6.87 upbm affinity estimate (log intensity, higher = more binding, comparable within an allelic series); with HESX1 [5], 6.41 upbm affinity estimate (log intensity, higher = more binding, comparable within an allelic series); with HESX1 [6], 6.43 upbm affinity estimate (log intensity, higher = more binding, comparable within an allelic series). Besides, the binding signal is 7.22 upbm affinity estimate (log intensity, higher = more binding, comparable within an allelic series) with VAX1 [33]; 9.19 upbm affinity estimate (log intensity, higher = more binding, comparable within an allelic series) in the assay with PAX4 [34]; 9.42 upbm affinity estimate (log intensity, higher = more binding, comparable within an allelic series) with PRRX1 [24]; 7.26 upbm affinity estimate (log intensity, higher = more binding, comparable within an allelic series) in the assay with VAX1 [35].

Consider AATTGAGT, for which the binding signal is 9.4 upbm affinity estimate (log intensity, higher = more binding, comparable within an allelic series) with HESX1 [1] and 9.59 upbm affinity estimate (log intensity, higher = more binding, comparable within an allelic series) in the assay with HESX1 [2].

Consider ACCAAATA, for which the binding signal in the assay with HESX1 [1] was 7.74 upbm affinity estimate (log intensity, higher = more binding, comparable within an allelic series); in the assay with HOXC10 [25] it was 10.8 upbm affinity estimate (log intensity, higher = more binding, comparable within an allelic series); with HESX1 [2], 7.83 upbm affinity estimate (log intensity, higher = more binding, comparable within an allelic series); in the assay with HESX1 [5], 7.46 upbm affinity estimate (log intensity, higher = more binding, comparable within an allelic series).

The values above are taken from article PMC11006913.
